# According to PubChem BioAssay (NCATS):
# Results filed as inconclusive are left out. A number with no mark means an inactive call. Calls come from the whole dose curve.
# Assay: Cell Viability - HepG2 (AID 433);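 note: potency for ATP loss meaning cytotoxicity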
# Details: qHTS
# From the text: NIH Chemical Genomics Center [NCGC]
# NIH Molecular Libraries Screening Centers Network [MLSCN]
# National Institutes of Environmental Health Sciences [NIEHS]
# National Toxicology Program [NTP]
# We have developed a 1536-well cell-based assay for quantitative high throughput screening (qHTS) against a number of cell lines to determine in vitro cytotoxicity of small molecules. This particular assay uses the HepG2 cell line which is derived from hepatocellular carcinoma.
# NCGC Assay Protocol Summary:
# The CellTiter-Glo luminescent cell viability assay (Promega) is a homogeneous method to measure the number of viable cells in culture. The end point readout of this assay is based on quantitation of intracellular ATP, an indicator of metabolic activity, using the luciferase reaction. Luciferase catalyzes the oxidation of beetle Luciferin to oxyluciferin and light in the presence of ATP. The luminescent signal is proportional to amount of ATP present.
# Using the CellTiter-Glo luminescent cell viability assay, the amount of cellular ATP was measured in the HepG2 cell line with complete culture medium following compound treatment for 40 hours. The assay was performed in opaque white Kalypsys 1536-well plates. In the screen, tamoxifen and doxorubicin were used as positive controls. Library compounds were measured for their ability to cause acute toxicity in the cell line, as reflected by a decrease in intracellular ATP levels, in a concentration-dependent manner. Data were normalized to the controls for basal activity (DMSO only) and 100% inhibition (100 uM tamoxifen). AC50 values were determined from concentration-response data modeled with the standard Hill equation.
# qHTS protocol fo CellTiter Glo HepG2 cellular assay
# [Step] [Parameter] [Value] [Description]
# 1. Reagent; 5 uL; 1500 HepG2 cells/well
# 2. Time; 5 hr; 37 °C incubation
# 4. Controls; 23 nL; Tamoxifen 0.34 uM to 100 uM & Doxorubicin 0.02 nM to 100 uM
# 5. Time; 40 hr; 37 °C incubation
# 6. Reagent; 5 uL; CellTiter Glo reagent
# 7. Time; 20 min; Room Temperature
# 8. Detection; Luminescence; Viewlux plate reader
# Keywords: cell viability, cytotoxicity, HepG2 cell line, luminescence, NTPHTS, NTPHTS_NCGC, NIEHS, EPA, DSSTox, MLSMR, MLSCN, NIH Roadmap, qHTS, NCGC
# Potency is the fitted concentration of half-maximal effect.
row,SMILES,Potency [µM]
1,CCBr,> 92
2,ClCc1ccccn1,> 92
3,CCCCC(CC)COC(=O)c1ccc(C(=O)OCC(CC)CCCC)c(C(=O)OCC(CC)CCCC)c1 (stereo not given),> 92
4,C(CCOCC1CO1)COCC1CO1 (stereo not given),> 92
5,CC(C)(OOC(C)(C)c1ccccc1)c1ccccc1,> 92
6,C/C=C/C=O,> 92
7,CCOP(=O)(OCC)OCC,> 92
8,C=CCBr,> 92
9,COc1ccc(C=O)cc1,> 92
10,CC(Cl)(Cl)Cl,> 92
11,CCN(CC)N=O,> 92
12,O=S(=O)(O)F,> 92
13,Cc1cnc[nH]1,> 92
14,C=CC#N,> 92
15,O=Cc1ccc2c(c1)OCO2,> 92
16,CCCCCCCCCCCOC(=O)c1ccccc1C(=O)OCCCCCCCCCCC,> 92
17,O=C(O)C(Cl)Br (stereo not given),> 92
18,Cl/C=C\Cl,> 92
19,CN(C)c1ccc(N=Nc2ccccc2)cc1,> 92
20,ClC=CCl,> 92

row,SMILES,Potency [µM]
1,Nc1ccc(Cc2ccc(N)c(Cl)c2)cc1Cl,> 92
2,O=[N+]([O-])c1cccc2c([N+](=O)[O-])cccc12,> 92
3,N#CC(O)c1ccccc1 (stereo not given),> 92
4,OC[P+](CO)(CO)CO,> 92
5,CCCC[N+](=O)[O-],> 92
6,Cl/C=C/CCl,> 92
7,O=[N+]([O-])c1cccc(CCl)c1,> 92
8,c1ccc(C2CO2)cc1 (stereo not given),> 92
9,COc1cc(-c2ccc(N)c(OC)c2)ccc1N,> 92
10,O=P(OCCCl)(OCCCl)OCCCl,> 92
11,CC(=O)CCC(C)=O,> 92
12,Nc1ccccc1-c1ccccc1,> 92
13,Nc1cccc2ccccc12,> 92
14,CC(C)[N+](=O)[O-],> 92
15,CCCBr,> 92
16,C=COC(C)=O,> 92
17,Nc1ccc([N+](=O)[O-])cc1[N+](=O)[O-],> 92
18,CCCCCCCCCCCCCl,> 92
19,N#CCc1ccccc1,> 92
20,CCOP(=S)(OCC)Oc1nc(Cl)c(Cl)cc1Cl,> 92
